{"source": "PubChem BioAssay AID434962", "about": "(The Scripps Research Institute Molecular Screening Center, 2010)", "note": "About 1,300 (0.41%) of roughly 320,000 compounds were called active. The full list was thinned out, with actives kept by preference. Unmarked numbers belong to inactive results.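 Rule for the calls: active = percent inhibition above the average of all tested compounds plus 3 SD, set per screening campaign (cut at about 16% in these data); inactive = the rest.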"}
{"molecular_target": "Insulin-degrading enzyme (Homo sapiens) (UniProt P14735)", "sequence (P14735 whole entry, looked up)": "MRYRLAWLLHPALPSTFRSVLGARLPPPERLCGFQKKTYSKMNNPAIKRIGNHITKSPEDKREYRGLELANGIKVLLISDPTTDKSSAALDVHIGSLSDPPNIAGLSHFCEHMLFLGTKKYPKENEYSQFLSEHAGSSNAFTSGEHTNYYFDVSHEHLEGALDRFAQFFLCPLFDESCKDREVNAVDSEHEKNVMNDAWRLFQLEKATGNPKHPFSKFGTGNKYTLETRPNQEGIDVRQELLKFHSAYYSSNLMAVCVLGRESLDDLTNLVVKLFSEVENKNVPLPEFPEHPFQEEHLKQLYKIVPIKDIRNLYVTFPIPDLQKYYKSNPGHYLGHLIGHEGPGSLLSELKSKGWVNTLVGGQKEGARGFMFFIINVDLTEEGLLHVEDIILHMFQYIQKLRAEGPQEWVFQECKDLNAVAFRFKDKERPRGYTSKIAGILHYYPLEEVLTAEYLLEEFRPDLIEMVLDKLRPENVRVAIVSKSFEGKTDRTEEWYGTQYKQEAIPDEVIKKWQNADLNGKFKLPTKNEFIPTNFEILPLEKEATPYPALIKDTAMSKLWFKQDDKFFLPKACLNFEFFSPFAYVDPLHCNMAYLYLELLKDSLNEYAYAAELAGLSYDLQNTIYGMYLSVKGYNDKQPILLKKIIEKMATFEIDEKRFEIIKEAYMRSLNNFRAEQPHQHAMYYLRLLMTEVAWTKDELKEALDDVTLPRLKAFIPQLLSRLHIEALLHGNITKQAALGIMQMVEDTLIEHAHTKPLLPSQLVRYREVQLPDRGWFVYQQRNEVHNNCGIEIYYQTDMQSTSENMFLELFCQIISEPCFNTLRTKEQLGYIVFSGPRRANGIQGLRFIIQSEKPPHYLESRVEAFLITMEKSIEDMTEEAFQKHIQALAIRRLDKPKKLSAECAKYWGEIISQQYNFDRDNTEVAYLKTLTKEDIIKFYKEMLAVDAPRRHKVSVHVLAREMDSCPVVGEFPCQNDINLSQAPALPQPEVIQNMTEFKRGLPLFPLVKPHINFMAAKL", "test": "human IDE inhibitors in live cells, primary screen, fluorescence polarization, HEK cells, FAbetaB substrate (AID 434962);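 note: IDE supplied by intact live HEK cells; FP after avidin binding of uncleaved biotin substrate so inhibition keeps polarization high; 0% = DMSO wells and 100% = 60 µM reference IDE inhibitor Ii1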", "settings": "FAbetaB cleavage, at 5.59 µM, active compounds read high"}
{"molecule": "N#Cc1c(N2CCCCC2)nc(N)c2c(N)nc(SCC(=O)O)cc12", "inhibition": "7.07%"}
{"molecule": "COc1ccc(NS(=O)(=O)c2cc3c(cc2C)N(C(C)=O)CCO3)cc1", "inhibition": "2.34%"}
{"molecule": "CCN(CCCNC(=O)c1ccc2c(c1)NC(=O)CN2C)c1cccc(C)c1", "inhibition": "2.85%"}
{"molecule": "O=C(NNC(=O)c1ccc(-c2ccccc2)cc1)Nc1ccccc1", "inhibition": "2.17%"}
{"molecule": "FC(F)(F)Oc1ccc(-c2cn3cccnc3n2)cc1", "inhibition": "6.48%"}
{"molecule": "Cc1cc(C(C)(C)C)oc1C(=O)N(CC(=O)NC1CCCC1)Cc1ccc(Cl)cc1", "inhibition": "6.17%"}
{"molecule": "O=C(Nc1ccc(Cl)c(Cl)c1)N1CC=C(c2ccccc2)CC1", "inhibition": "19.1% (active)"}
{"molecule": "COc1ccc(-c2[nH]ncc2/C=N/NC(=O)c2cc(Br)ccc2O)c(OC)c1", "inhibition": "1.62%"}
{"molecule": "CCn1c(C)c(C)c2cc(C(=O)N3CCN(c4cccc(C)c4C)CC3)ccc21", "inhibition": "-0.11%"}
{"molecule": "CCOc1cc(C(=O)Nc2ncccn2)cc(OCC)c1OCC", "inhibition": "-0.15%"}
{"molecule": "Cc1ccc(NC(=O)C2CCN(S(=O)(=O)c3ccc4c(c3)NC(=O)CO4)CC2)cc1C", "inhibition": "-0.04%"}
{"molecule": "N#C/C(=C/c1ccc(N2CCOCC2)o1)C(=O)N1CCOCC1", "inhibition": "14.4%"}
{"molecule": "CC(C)COc1ccc(C(=O)NNC(=O)CCC(=O)c2cccs2)cc1", "inhibition": "-2.82%"}
{"molecule": "Cc1ccc2nc(/C(C#N)=C\\c3ccc(OC(=O)c4cccs4)cc3)[nH]c2c1", "inhibition": "6.77%"}
{"molecule": "CN(C)CCCNC(=O)/C=C/c1ccc(OCc2c(F)cccc2Cl)cc1", "inhibition": "5.4%"}
{"molecule": "Cc1ccccc1CSc1nnc(-c2ccccc2)c(=O)[nH]1", "inhibition": "0.38%"}
{"molecule": "Cc1cccc(CSc2ccc(-c3cccs3)nn2)c1", "inhibition": "4.68%"}
{"molecule": "NC(=O)c1c(Nc2nc3c(F)cccc3s2)sc2c1CCCC2", "inhibition": "24.3% (active)"}
{"molecule": "O=C(C1=C[C@H](c2coc3ccccc3c2=O)C[C@H](OCc2ccc(CO)cc2)O1)N1CCOCC1", "inhibition": "4.19%"}
{"molecule": "Cc1cc(OCCCC(=O)NCCN2C(=O)S/C(=C\\c3cccnc3)C2=O)ccc1Cl", "inhibition": "3.84%"}
{"molecule": "Cc1ccc(S(=O)(=O)N2CCN(CC(=O)N/N=C/c3ccc(Br)s3)CC2)cc1", "inhibition": "2.15%"}
{"molecule": "COCc1[nH][nH]c(=O)c1C=Nc1ccc(F)cc1F", "inhibition": "1.29%"}
{"molecule": "O=[N+]([O-])c1ccc(N(CCO)Cc2ccccc2)c([N+](=O)[O-])c1", "inhibition": "0.66%"}
{"molecule": "CC1CCCCN1S(=O)(=O)CCNC(=O)c1ccccc1", "note": "(stereo not given)", "inhibition": "1.88%"}
{"molecule": "COc1ccc(/C=C2\\SC(=S)N(CCC(=O)Nc3cccc(C(=O)O)c3)C2=O)cc1OC", "inhibition": "1.95%"}
{"molecule": "O=C(Nc1cccc(NC(=O)N2CCN(c3ccccc3)CC2)c1)N1CCN(c2ccccc2)CC1", "inhibition": "3.98%"}
{"molecule": "COc1ccc(C)cc1NC(=O)c1cc(-c2ccccc2)nc2c1cnn2C(C)C", "inhibition": "1.05%"}
{"molecule": "O=C(NCCc1c[nH]c2ccccc12)C1CCN(Cc2ccc(Br)cc2)CC1", "inhibition": "-4.77%"}
{"molecule": "Cc1ccc(CSCC(=O)N(C)CC(=O)Nc2cccc(F)c2)cc1", "inhibition": "5.39%"}
{"molecule": "CN(C(=O)COC(=O)c1cc(-c2ccco2)nc2ccccc12)C1CCS(=O)(=O)C1", "note": "(stereo not given)", "inhibition": "-3.18%"}
{"molecule": "Cc1nn(C)cc1C(=O)c1ccccc1", "inhibition": "16.3% (active)"}
{"molecule": "CCOC(=O)Cn1c(=O)oc2cc(S(=O)(=O)N(C)Cc3ccco3)ccc21", "inhibition": "3.15%"}
{"molecule": "CC[C@H]1OC(=O)[C@H](C)[C@@H](O[C@H]2C[C@@](C)(OC)[C@@H](O)[C@H](C)O2)[C@H](C)[C@@H](O[C@@H]2O[C@H](C)C[C@H](N(C)C)[C@H]2O)[C@](C)(O)C[C@@H](C)[C@@H]2N[C@@H](COCCOC)O[C@H]([C@H]2C)[C@]1(C)O", "inhibition": "-4.09%"}
{"molecule": "Oc1ccc(-c2onc3ccc(Cl)cc23)cc1", "inhibition": "43.5% (active)"}
{"molecule": "Cc1cc(C(=O)NCCc2ccc(Cl)cc2)c(C)o1", "inhibition": "-1.15%"}
{"molecule": "Cc1cccc(-n2c(Cc3cc(=O)[nH]c(=O)[nH]3)nnc2SC(C)C)c1", "inhibition": "6.03%"}
{"molecule": "CC(OC(=O)c1ccc2noc(-c3ccccc3)c2c1)C(N)=O", "note": "(stereo not given)", "inhibition": "8.12%"}
{"molecule": "COC1=C/C(=C/c2c(N)n3nc(CC(=O)N4CCOCC4)sc3nc2=O)C=CC1=O", "inhibition": "12.1%"}
{"molecule": "Cc1cc2c(cc1S(=O)(=O)NCc1ccc(Cl)cc1)OCC(=O)N2", "inhibition": "5.28%"}
{"molecule": "CCCOC(=O)Cc1c(O)c2ccccc2[nH]c1=O", "inhibition": "1.56%"}
{"molecule": "N#C/C(=C/c1ccc(N2CCCCC2)o1)C(=O)NCCc1c[nH]c2ccccc12", "inhibition": "151% (active)"}
{"molecule": "CCN(CC(=O)Nc1c(F)cccc1F)C(=O)C1CCC1", "inhibition": "-0.82%"}
{"molecule": "CN1C(C)(C)CC(NC(=O)CCC(=O)NC2CC(C)(C)N(C)C(C)(C)C2)CC1(C)C", "inhibition": "0.6%"}
{"molecule": "CC1(C)Cc2cccc(OCC(=O)N3CCN(c4ccc([N+](=O)[O-])cc4)CC3)c2O1", "inhibition": "18.8% (active)"}
{"molecule": "O=C(COc1ccc(S(=O)(=O)N2CCOCC2)cc1Cl)N1CCOCC1", "inhibition": "0.54%"}
{"molecule": "CN(C)c1ccc(/C=C2\\NC(=S)N(Cc3ccccc3)C2=O)cc1", "inhibition": "99.8% (active)"}
{"molecule": "CCCCc1cc(=O)oc2c(C)c(OCC(=O)N3CCC(C(N)=O)CC3)ccc12", "inhibition": "21.3% (active)"}
{"molecule": "Cc1cccc(-n2c(Cc3cc(=O)[nH]c(=O)[nH]3)nnc2SCC(=O)Nc2cccc(C(F)(F)F)c2)c1", "inhibition": "18.2% (active)"}
{"molecule": "OC(c1nc2ccc(F)cc2[nH]1)C(O)c1nc2ccc(F)cc2[nH]1", "note": "(stereo not given)", "inhibition": "6.32%"}
{"molecule": "O=C(O)c1ccc2c(c1)C(=O)N(c1ccc(/C=C/C(=O)c3ccccc3)cc1)C2=O", "inhibition": "11.8%"}
{"molecule": "Cc1c(NC(=O)C(C)OC(=O)c2cc3c4ccccc4n(C)c3s2)c(=O)n(-c2ccccc2)n1C", "note": "(stereo not given)", "inhibition": "-0.34%"}
{"molecule": "CCC(C)N(C(=O)COC(=O)c1nc(Cl)ccc1Cl)C1CCS(=O)(=O)C1", "note": "(stereo not given)", "inhibition": "1.33%"}
{"molecule": "CC(C(=O)c1ccc(-c2ccccc2)cc1)[n+]1cccc(Br)c1", "note": "(stereo not given)", "inhibition": "23.5% (active)"}
{"molecule": "COc1cc(/C=C2/SC(=S)N(Cc3ccccc3)C2=O)cc(OC)c1O", "inhibition": "68.4% (active)"}
{"molecule": "CS(=O)(=O)N(Cc1ccccc1)c1ccc(C(=O)NN=C2CCCCCC2)cc1", "inhibition": "18.7% (active)"}
{"molecule": "O=C(c1cccs1)n1nc(NCc2ccccc2)nc1NCc1ccccc1", "inhibition": "-0.3%"}
{"molecule": "COc1cccc(CNC(=O)COc2cc(O)c3c(c2)OC(C)(C)CC3=O)c1", "inhibition": "0.91%"}
{"molecule": "O=C(Oc1c(-c2ccco2)oc2ccccc2c1=O)c1cccnc1", "inhibition": "68.4% (active)"}
{"molecule": "C=CCn1c(SCCOc2ccc(OC)cc2)nnc1C(NC(=O)c1ccc(OC)cc1)C(C)C", "note": "(stereo not given)", "inhibition": "0.39%"}
{"molecule": "Cc1cc2c(=O)n(C)c(SCC(=O)c3cc4ccccc4o3)nc2s1", "inhibition": "1.59%"}
{"molecule": "Cc1cccn2c(=O)c(/C=C(\\C#N)C(N)=O)c(N3CCCCCC3)nc12", "inhibition": "15.9%"}
{"molecule": "C/C(=C/c1ccccc1)C(=O)N1CCN(c2ccccc2)CC1", "inhibition": "-2.17%"}
{"molecule": "Cc1ccc2c(c1)c1ncn(CCC3=CCCCC3)c(=O)c1n2C", "inhibition": "4.46%"}
{"molecule": "CCOC(=O)c1nn(-c2cccc(C)c2)cc1C(=O)c1ccccc1", "inhibition": "-1.22%"}
{"molecule": "COc1ccccc1N(C)S(=O)(=O)c1ccc(C(=O)NC2CCCCCC2)cc1", "inhibition": "-1.04%"}
{"molecule": "O=C(Nc1ccccc1)N1CCN(C2c3ccccc3-c3ccccc32)CC1", "inhibition": "0.11%"}
{"molecule": "CCOc1ccc(NC(=O)CN(C)CC(=O)Nc2cccc(Cl)c2C)cc1OCC", "inhibition": "1.24%"}
{"molecule": "Cc1ccccc1Nc1nnc(SCC(=O)c2cc3ccccc3o2)s1", "inhibition": "18.7% (active)"}
{"molecule": "Cc1ccc(C(=O)c2ccc(N3CCN(C)CC3)c([N+](=O)[O-])c2)cc1", "inhibition": "-2.73%"}
{"molecule": "COc1ccc2c(c1)c1nc3n(c(=O)c1n2CC(=O)Nc1ccccc1)CCS3", "inhibition": "-0.03%"}
{"molecule": "COc1ccc(N(C(=O)c2cccnc2)S(=O)(=O)c2ccc(OC)c(OC)c2)cc1", "inhibition": "-4.14%"}
{"molecule": "O=C(CCc1ccc(S(=O)(=O)N2CCOCC2)cc1)Nc1ccc2ccccc2c1", "inhibition": "26.8% (active)"}
{"molecule": "CCc1nc(SCC(=O)NNC(=O)c2ccc(C)cc2)c2ccccc2n1", "inhibition": "0.32%"}
{"molecule": "COc1ccc(/C=C2\\SC(=S)N(CCCC(=O)NC3CCCC3)C2=O)cc1OC", "inhibition": "-2.87%"}
{"molecule": "O=C(O)c1ccccc1C(=O)NC1=NN(c2ccccc2)CC1", "inhibition": "-0.6%"}
{"molecule": "COc1ccc(N2CCN(C(=O)/C(C#N)=C/c3ccccc3)CC2)cc1", "inhibition": "17.7% (active)"}
{"molecule": "CN(C)/C=C1/Nc2ccccc2C1=O", "inhibition": "1.5%"}
{"molecule": "O=C(COC(=O)CCOc1ccccc1)Nc1cc(S(=O)(=O)N2CCCCC2)ccc1Cl", "inhibition": "5.23%"}
{"molecule": "CCN1CCN(C(=O)C2CCCN(S(=O)(=O)c3ccc(OC)c(OC)c3)C2)CC1", "note": "(stereo not given)", "inhibition": "-5.73%"}
{"molecule": "CC(=O)CC(CC(=O)NC1CCCCC1)c1ccccc1", "note": "(stereo not given)", "inhibition": "-6.38%"}
{"molecule": "COc1ccc(NC(=O)C(C)SCc2ccccc2)cc1", "note": "(stereo not given)", "inhibition": "-4.67%"}
{"molecule": "CN(C1CCS(=O)(=O)C1)S(=O)(=O)c1ccc2ccccc2c1", "note": "(stereo not given)", "inhibition": "5.04%"}
{"molecule": "O=C(NC1CCCC1)C(=O)c1c[nH]c2ccccc12", "inhibition": "3.35%"}
{"molecule": "CS(=O)(=O)N(Cc1ccc(Cl)cc1)c1ccc(C(=O)NCCSCc2ccco2)cc1", "inhibition": "2.58%"}
{"molecule": "O=C1Nc2ccccc2/C1=C/c1ccnc2ccccc12", "inhibition": "6.65%"}
{"molecule": "COc1ccc(/C=C(\\C#N)c2c[nH]c3ccccc23)cc1", "inhibition": "-0.68%"}
{"molecule": "CCc1ccc(N(C(=O)c2csnn2)C(C(=O)NC2CCCCC2)c2ccncc2)cc1", "note": "(stereo not given)", "inhibition": "3.98%"}
{"molecule": "Cc1ccccc1-n1c(C)cc(/C=N/NC(=O)c2ccc(CN3CCOCC3)cc2)c1C", "inhibition": "-1.59%"}
{"molecule": "CCCn1c(N)c(C(=O)CSc2nc3ccccc3c(=O)n2-c2ccc(OC)cc2)c(=O)[nH]c1=O", "inhibition": "-10.9%"}
{"molecule": "Clc1ccccc1-c1cc(COc2ccc3ccccc3c2)no1", "inhibition": "3.18%"}
